# This is a sample that favours compounds with a hit; in the whole collection about 19% have one here.
# HT1080-NT tox – kills 2HG-producing HT-1080-NT fibrosarcoma cells. HT-1080-NT fibrosarcoma viability, CellTiter-Glo ATP luminescence, 48 h. Potency, µM (doses to about 46.1 µM), for inactives: at the highest dose activity, negative = less viability, most hits filed as cytotoxic. 360,000 compounds, 1.6% hits. AID 686970;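 note: NT is the 2HG producing partner of a matched IDH1 knockdown line; potency is the fitted concentration of half-maximal effect; 0% = DMSO-treated cells and -100% = media-only wells without cells; nearly all actives have a fitted effect of over 55% in size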
#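 A 48-hour cytotoxicity screen used HT-1080-NT cells plated 2 hours before compound delivery. ATP-based CellTiter-Glo luminescence measured viability, normalized to DMSO and no-cell controls.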
# uPA surface inh – cell surface uPA generation inhibition; cell surface uPA generation assay, qHTS; Potency, µM (highest dose often 38.3 µM), inactives show at the highest dose activity change, negative = inhibition, usual class: inhibitors; 330,000 compounds, 0.31% hits; AID 540303; active = well fitted inhibition curve with a large enough effect; inconclusive = small, poorly fitted or top-dose-only effect; inactive = no such curve, though single readings can be large or run the other way; tested in mouse RAW 264.7 cells; note: potency is the fitted concentration of half-maximal effect; nearly all actives have a fitted effect of over 55% in size
# DT40 TDP1 CPT – growth inhibition of DT40 Tdp1-/-;hTDP1 cells with camptothecin (screen for TDP1 inhibitors); chicken DT40 Tdp1-/-;hTDP1 cells + 20 nM CPT, ATP luminescence, 48 h; Potency, µM (titrated, usually from 46.2 µM), without a hit: at the top dose activity change, negative = growth inhibition, actives largely listed as inhibitors; AID 686979; 420,000 compounds, 12% hits; note: potency is the fitted concentration of half-maximal effect; nearly all actives have a fitted effect of over 55% in size
#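 Chicken DT40 Tdp1-/- cells stably complemented with human TDP1 were seeded at 400 cells/well in medium containing 20 nM camptothecin, exposed to pin-transferred compounds, and grown at 37 °C for at least 48 hr. Viability was read as ATP luminescence.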
# TDP1 cell noCPT – qHTS for Inhibitors of human tyrosyl-DNA phosphodiesterase 1 (TDP1): qHTS in cells in absence of CPT; DT40 Tdp1-/- hTDP1 cells, no CPT, ATP luminescence, 48 h; Potency, µM (top dose mostly 46.2 µM), inactives show at the highest dose activity change, negative = growth inhibition, actives largely listed as inhibitors; 420,000 compounds, 15% hits; note: potency is the fitted concentration of half-maximal effect; nearly all actives have a fitted effect of over 55% in size
#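 Compound effects on proliferation are scored in DT40 Tdp1-/-;hTDP1 cells in the absence of CPT. ATP levels (CellTiter-Glo luminescence) are recorded after a ≥48 hr, 37 °C incubation.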
# HT1080 IDH1KD tx – kills HT-1080 cells with IDH1 knockdown; HT-1080 IDH1 knockdown viability, ATP luminescence, 48 h; Potency, µM (series often up to 46.1 µM), for inactives: at the top dose activity, negative = toxicity, hits mostly cytotoxic; 360,000 compounds, 2% hits; AID 686971;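 note: potency is the fitted concentration of half-maximal effect; 0% = DMSO wells and -100% = cell-free medium wells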
#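 % activity derives from luminescence (CellTiter-Glo), normalised to DMSO and no-cell wells. HT-1080-IDH1KD cells, 750/well, had 48 h compound exposure at 37 °C.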
# IL1B secr inh – blocks inflammasome-driven IL-1 beta release; THP-1 LPS/ATP IL-1B secretion, AlphaLISA, 16 h; stronger effect = lower value; activity change, % at 57.5 µM; 360,000 compounds, 4.7% hits; in the data active = activity change below about -50%; inconclusive = mostly about -30% to -49%
#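 Secreted IL-1B measured by AlphaLISA bead assay after 16 h compound exposure of THP-1 cells; compounds (final up to 57.5 uM) added 1 h before LPS (250 ng/mL) and ATP (1.25 mM) stimulation; lower signal means less secretion.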
# * marks the source's active call; other numbers are inactive results; u = inconclusive; x = not tested or not shown; [ ] = dose if it differs, or a comment. Unless noted, calls come from the whole dose curve; as a rule, active = well fitted curve in the direction sought with a large enough effect; inconclusive = small, poorly fitted or top-dose-only effect, or another doubt; inactive = no such curve, though single readings can be large; an effect the other way counts as inactive or inconclusive. Unless noted, % is set by controls: 0 for no effect and ±100 for the full control effect.
SMILES,HT1080-NT tox,uPA surface inh,DT40 TDP1 CPT,TDP1 cell noCPT,HT1080 IDH1KD tx,IL1B secr inh
CN1CCN(CCCNC(=O)CCc2nnc3n(Cc4ccccc4Cl)c(=O)c4ccccc4n23)CC1,-1%,7%,-18%,0%,2%,-13
O=C(c1ccccc1F)N(Cc1cc2cc3c(cc2nc1N1CCOCC1)CCC3)CC1CCCO1 (centres undefined),x,x,-10%[9.04 µM],u,x,x
c1ccc2cnccc2c1,x,x,0%,-5%,x,x
CCCn1c(=O)c(C(=O)N/N=C/c2ccc(F)cc2)c(O)c2ccccc21,15%,2%,9.2µM*,5.2µM*,-2%,4
O=C(Nc1nccs1)c1cncc(Br)c1,-18%,-4%,-8%,7%,-18%,-1
Cc1cc2c(c(-c3cnccn3)c1)OC(CNC(=O)c1c(F)cccc1Cl)C2 (centres undefined),x,x,10%[9.04 µM],u,x,x
Cc1ccc(C=Nc2ccccc2C(=O)Nc2ccccc2)cc1,10%,-2%,u,12µM*,24%,22
OC(CNC1CCCCC1)CON=C1CCSc2c(Cl)cccc21 (centres undefined),-22%,x,23µM*,8.2µM*,u,u
CC(C)(C)OC(=O)NCCc1nnc(SCc2ccccc2Cl)o1,13%,5%,-24%,u,1%,9
COc1ccc2c(CNC3CCC(C)CC3)c(C(=O)O)n(Cc3ccc(F)cc3)c2c1 (centres undefined),x,x,u,16µM*,x,x
CCC(=O)N1CCN(c2ccnc3cc(Cl)ccc23)CC1,-8%,-1%,u,u,2%,-8
CCOC(=O)c1cnc2ccc(Cl)cc2c1NCCN(C)C,-1%,2%,-3%,u,3%,0
O=C(O)c1cc(N/N=C/c2ccncc2)ccc1Cl,-2%,0%,13%,-10%,20%,8
Cc1ccc(-n2c(-c3ccc(Cl)cc3)c[n+]3c2CCC3)cc1,u,u,3.3µM*,3.3µM*,u,0
COc1ccc(S(=O)(=O)NCc2ccncc2)cc1OC,6%,x,13µM*,14µM*,-4%,0
COc1ccc(/C=C2\N=C(c3ccccc3)NNC2=O)cc1,12%,4%,-15%,1%,19%,6
COc1ccccc1-c1sc2ccccc2c1-c1ccc(OCCN2CCOCC2)cc1,u,-5%,u,13µM*,u,8
CCOC(=O)c1sc(N(Cc2ccccc2)C(=O)COC(=O)c2ccc(O)cc2)nc1C,-19%,0%,9.2µM*,5.8µM*,-21%,u
O=c1c2sc3nc(N4CCOCC4)c4c(c3c2ncn1-c1ccccc1)CCCC4,-9%,6%,u,u,-3%,-60*
CCCCc1ccc(NC(=O)CSc2nc(=O)n(CCN(CC)CC)c3c2CCCC3)cc1,u,3%,u,23µM*,u,-78*
Cc1csc2nc(O)c(C(=O)NCCC3=CCCCC3)c(=O)n12,1%,-11%,15µM*,7.3µM*,0%,0
CCCCOc1ccc(C(=O)NNC(=O)c2cnccn2)cc1OC,u,-5%,8.2µM*,21µM*,u,-73*
O=C(Nc1ccccc1N1CCCCC1)c1cc(S(=O)(=O)N2CCOCC2)ccc1F,-1%,u,u,u,-5%,-23
CCn1cc(S(=O)(=O)NCCc2ccc(OC)c(OC)c2)cn1,-1%,-9%,7%,1%,0%,-18
CC1CN(N=Cc2ccc([N+](=O)[O-])o2)C(=N)O1 (centres undefined),-7%,-10%,21µM*,18µM*,-3%,20
SMILES,HT1080-NT tox,uPA surface inh,DT40 TDP1 CPT,TDP1 cell noCPT,HT1080 IDH1KD tx,IL1B secr inh
CCOC(=O)C1(CC2CCCCO2)CCN(Cc2c(C)cc(C)cc2-n2cccn2)CC1 (centres undefined),-6%,3%,u,29µM*,-4%,28
Cc1cccc(NC(=O)c2sc3nc4c(cc3c2N)CN(Cc2ccccc2)CC4)c1,x,x,15µM*,18µM*,x,x
O=C(O)c1ccccc1-c1ccccc1C(=O)NCc1cccc(C(F)(F)F)c1,11%,0%,2%,-5%,11%,13
COc1ccccc1-c1ccc2ncnc(NCCNC(C)=O)c2c1,x,x,-24%,-2%,x,x
COc1ccc(CCNCc2ccc3c(c2)n(C)c(=O)n3C)cc1OC,x,x,-21%,u,x,x
COC(=O)[C@]1(Cc2ccccc2)N[C@H](CN(C)C(=O)Nc2ccc(Cl)cc2)[C@@H]2C(=O)N(Cc3ccccc3)C(=O)[C@@H]21,-3%,12%,21µM*,u,-1%,-64*
O=c1[nH]c2ccccc2cc1-c1noc(-c2cccnc2)n1,15%,x,-19%,u,1%,8
COc1ccc(C2c3c(-c4ccccc4O)n[nH]c3C(=O)N2Cc2ccco2)cc1 (centres undefined),u,1%,u,u,u,-75*
Cc1cc(C)n(CCCNC(=O)C(C)(C)Oc2ccc(Cl)cc2)n1,-1%,3%,-18%,u,-2%,0
CN(C)c1ccc(/C=C/c2ccc3c4ccccc4ccc3[n+]2-c2ccccc2)cc1,12µM*,-15%,0.21µM*,0.16µM*,5.8µM*,-111*
COCCCNC(=O)c1ccc(Cn2c(=O)c3ccccc3n(Cc3cc(C)ccc3C)c2=O)cc1,-2%,-6%,-4%,-16%,-5%,-18
Cc1cccc(C)c1NC(=O)CNC(=O)CNC(=O)c1ccc2c(c1)OCO2,-1%,-3%,-8%,5%,-5%,-1
CCc1ccc(CN2CCC(Oc3ccc(C(=O)N4CCCC4)cc3)CC2)cc1,-6%,-8%,18µM*,u,-20%,0
Cc1nnc(SCc2nnc(-c3cccs3)o2)n1Cc1ccccc1,6%,-2%,3%,1%,-6%,9
Cc1cccc(N2CCN(C(=O)c3cc4c(=O)n(C)c5ccccc5c4n3C)CC2C)c1 (centres undefined),-12%,x,18µM*,9.2µM*,-18%,-24
COc1cccc(CN(CC(=O)NCc2ccccc2)C(=O)c2csnn2)c1,-13%,8%,1%,-22%,-24%,14
